Assay results as given in the supplement of paper PMC10681739.

Experiments:
[1] = molecular target: T1, ETS1 (UniProt P14921); test: ETS1 binding intensity (PBM fluorescence), ETS1 alone (arbitrary fluorescence units); higher = stronger binding; conditions: ETS1 concentration 1 nM; RUNX1 concentration 0 nM
T1 sequence: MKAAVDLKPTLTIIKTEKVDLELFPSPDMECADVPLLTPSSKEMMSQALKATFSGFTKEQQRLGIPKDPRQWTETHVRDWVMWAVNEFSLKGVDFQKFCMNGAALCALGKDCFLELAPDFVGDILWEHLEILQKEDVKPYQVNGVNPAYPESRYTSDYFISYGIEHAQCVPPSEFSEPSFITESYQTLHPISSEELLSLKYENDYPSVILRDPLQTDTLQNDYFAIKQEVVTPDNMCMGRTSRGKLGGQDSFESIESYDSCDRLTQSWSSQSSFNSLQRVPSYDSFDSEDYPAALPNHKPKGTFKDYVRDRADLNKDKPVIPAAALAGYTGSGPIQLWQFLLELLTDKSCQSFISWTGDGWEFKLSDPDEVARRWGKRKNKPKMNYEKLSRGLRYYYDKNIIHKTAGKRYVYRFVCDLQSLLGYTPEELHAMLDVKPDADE

[2] = molecular target: RUNX1 (UniProt Q01196); test: RUNX1 binding intensity (PBM fluorescence), RUNX1 alone (arbitrary fluorescence units); higher = stronger binding; conditions: RUNX1 concentration 2 nM; ETS1 concentration 0 nM
Method: (§1)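 Cooperative gcPBM on 36-bp genomic probes with neighbouring ETS1 and RUNX1 sites. Recombinant human RUNX1 (2 nM) was incubated alone or with ETS1 (25 nM) and detected with anti-RUNX1 antibody plus Alexa488 secondary. Values are medians over 4 replicate spots; the RUNX1+ETS1 data were normalised to the RUNX1-only data. The probes sit in constant array flanks that are not printed.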

[3] = molecular target: RUNX1 (UniProt Q01196); test: RUNX1 binding intensity (PBM fluorescence) in presence of ETS1, normalised to RUNX1-only experiment (arbitrary fluorescence units); higher = stronger binding; conditions: RUNX1 concentration 2 nM; ETS1 concentration 25 nM
Method: as §1
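Wherever RUNX1 binding intensity (PBM fluorescence) in presence of ETS1, normalised to RUNX1-only experiment is given: Full-length recombinant human ETS1 or RUNX1 bound to double-stranded 36-bp genomic probes on microarrays, detected by protein-specific primary antibody and Alexa488 secondary, spot fluorescence as median of four replicate spots.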
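Wherever RUNX1 binding intensity (PBM fluorescence), RUNX1 alone is given: Full-length recombinant human RUNX1 bound to double-stranded 36-bp genomic probes on a high-density microarray, scored as Alexa488 fluorescence per spot via anti-RUNX1 antibody, median of four replicate spots.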

Chain of RUNX1 (Q01196 whole entry): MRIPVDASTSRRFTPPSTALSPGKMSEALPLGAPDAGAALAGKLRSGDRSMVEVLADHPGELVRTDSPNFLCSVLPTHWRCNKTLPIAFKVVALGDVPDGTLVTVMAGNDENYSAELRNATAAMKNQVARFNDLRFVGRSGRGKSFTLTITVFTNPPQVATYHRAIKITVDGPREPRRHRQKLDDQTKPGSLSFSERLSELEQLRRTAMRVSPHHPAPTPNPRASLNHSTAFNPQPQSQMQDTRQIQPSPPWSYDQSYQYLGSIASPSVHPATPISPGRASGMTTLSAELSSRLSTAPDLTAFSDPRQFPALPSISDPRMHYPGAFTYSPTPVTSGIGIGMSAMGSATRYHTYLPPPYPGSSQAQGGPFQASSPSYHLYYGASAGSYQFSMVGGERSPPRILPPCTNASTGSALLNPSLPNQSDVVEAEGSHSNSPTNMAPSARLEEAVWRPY

## GTTCTCAGCTTCCTGTTCACAGAGAAACCTCAGACA
[1]
  ETS1 binding intensity: 1370
[2]
  RUNX1 binding intensity: 946
[3]
  RUNX1 binding intensity: 1390

## CTTTGCTGCCGCCTTCCTGTGCGGGGCCGTGGCGGC
[1]
  ETS1 binding intensity: 493
[2]
  RUNX1 binding intensity: 720
[3]
  RUNX1 binding intensity: 1020

## GTAAATAAAGAGGAAGTCCCTATGCGGGGGATGGGG
[1]
  ETS1 binding intensity: 1910
[2]
  RUNX1 binding intensity: 850
[3]
  RUNX1 binding intensity: 884

## GAACCTGGGAGGCGGAAGTTGCGGTTAGCCGAGATC
[1]
  ETS1 binding intensity: 6030
[2]
  RUNX1 binding intensity: 13500
[3]
  RUNX1 binding intensity: 56300

## AACCATTACAGGATGTGAGATTCAAACCACTAACAG
[1]
  ETS1 binding intensity: 2270
[2]
  RUNX1 binding intensity: 849
[3]
  RUNX1 binding intensity: 1180

## TGAGGGGCTCGCCGGGAAATGTGGTTTAGCGGCCCT
[1]
  ETS1 binding intensity: 564
[2]
  RUNX1 binding intensity: 832
[3]
  RUNX1 binding intensity: 2000

## ATTACAGGAAGTATGTCCTCCTCTGCCTAACCACTG
[1]
  ETS1 binding intensity: 2270
[2]
  RUNX1 binding intensity: 831
[3]
  RUNX1 binding intensity: 1270

## CAGAGCCAAACATGCGGAAGTGGTTACGTGTACTAG
[1]
  ETS1 binding intensity: 3280
[2]
  RUNX1 binding intensity: 795
[3]
  RUNX1 binding intensity: 1900

## CCCCGCGGAACTCTGGCACAGTCAGCTGACCGCAGA
[1]
  ETS1 binding intensity: 424
[2]
  RUNX1 binding intensity: 1600
[3]
  RUNX1 binding intensity: 1440

## ACAATAACAGGAAGTGGTGGGGACTGCGGTGACCTG
[1]
  ETS1 binding intensity: 4750
[2]
  RUNX1 binding intensity: 865
[3]
  RUNX1 binding intensity: 3340

## CTGTGCGAGGCAGGATGTGGTCTCCCGCCACCAGGG
[1]
  ETS1 binding intensity: 5450
[2]
  RUNX1 binding intensity: 788
[3]
  RUNX1 binding intensity: 3160

## CGGCAGGCAAGCAGGAAACCGCGAGTGGAGAAAGGG
[1]
  ETS1 binding intensity: 1960
[2]
  RUNX1 binding intensity: 1010
[3]
  RUNX1 binding intensity: 1860

## CAAGCCAACATCCTGACAGTTTAGAAACCACAGGAG
[1]
  ETS1 binding intensity: 464
[2]
  RUNX1 binding intensity: 779
[3]
  RUNX1 binding intensity: 1300

## TGGCAGAGCACATCCTGTGCGGTTTTCAGTTTTGCT
[1]
  ETS1 binding intensity: 1120
[2]
  RUNX1 binding intensity: 2600
[3]
  RUNX1 binding intensity: 5430

## GTTGAGTTCCGGGGGAGGTTGAGTTCCTGCGGTCAA
[1]
  ETS1 binding intensity: 397
[2]
  RUNX1 binding intensity: 1220
[3]
  RUNX1 binding intensity: 2450

## GTTAGCGTGATCGGAGGATGTGGTTTTCCTCCCTCT
[1]
  ETS1 binding intensity: 1440
[2]
  RUNX1 binding intensity: 942
[3]
  RUNX1 binding intensity: 1930

## GGACAAAACATCATAGGAAGTGGGTTTTGGGGTGAG
[1]
  ETS1 binding intensity: 1500
[2]
  RUNX1 binding intensity: 761
[3]
  RUNX1 binding intensity: 914

## GGCTCGGTGCTGCTTCCTGTGTGGTCAGGATCACAG
[1]
  ETS1 binding intensity: 1870
[2]
  RUNX1 binding intensity: 846
[3]
  RUNX1 binding intensity: 1790

## CTCATTGACAGGAAGTCTAACCACAGGCTTAGGCCC
[1]
  ETS1 binding intensity: 3730
[2]
  RUNX1 binding intensity: 1400
[3]
  RUNX1 binding intensity: 6750

## GCCGCTGCCTCTTCCTGTGTGGTTTTTCAGGGCTTA
[1]
  ETS1 binding intensity: 651
[2]
  RUNX1 binding intensity: 1050
[3]
  RUNX1 binding intensity: 2920

## ACCTGTGTTCTGGCAGGATGTGGTTGACCTCAGCAG
[1]
  ETS1 binding intensity: 4140
[2]
  RUNX1 binding intensity: 755
[3]
  RUNX1 binding intensity: 2700

## CACCTCCTCTCCGGATGCGGTTTGTTCTGCTTGTAG
[1]
  ETS1 binding intensity: 2580
[2]
  RUNX1 binding intensity: 2210
[3]
  RUNX1 binding intensity: 6810

## CACCTCGGGGGTTTCCGGTCCGTGGTTAGCTCCTTC
[1]
  ETS1 binding intensity: 2600
[2]
  RUNX1 binding intensity: 1030
[3]
  RUNX1 binding intensity: 2930

## TCGCACCGGAACCCCTTGGCGGATTATGTGGGTTCC
[1]
  ETS1 binding intensity: 659
[2]
  RUNX1 binding intensity: 782
[3]
  RUNX1 binding intensity: 862

## TGTGTATGAGAACGGATATAGGTGGTTTTATAAGGA
[1]
  ETS1 binding intensity: 1890
[2]
  RUNX1 binding intensity: 756
[3]
  RUNX1 binding intensity: 941

## GGAGGCGGAAGTGGAGGTTGTTGTGGCTCCGAGGGC
[1]
  ETS1 binding intensity: 1940
[2]
  RUNX1 binding intensity: 727
[3]
  RUNX1 binding intensity: 1100

## CCTTGCAGCAACGGATGTGGGTTTTTTTTTTTCTTT
[1]
  ETS1 binding intensity: 4030
[2]
  RUNX1 binding intensity: 1120
[3]
  RUNX1 binding intensity: 10500

## CTGACGCATTTCCGGCCTTTGCGGTTGATCGGTCAT
[1]
  ETS1 binding intensity: 5220
[2]
  RUNX1 binding intensity: 4410
[3]
  RUNX1 binding intensity: 18100

## GGAGGTGGGGAGGAAGTTCTGAAACCACACACATTT
[1]
  ETS1 binding intensity: 749
[2]
  RUNX1 binding intensity: 891
[3]
  RUNX1 binding intensity: 1090

## AAACCCCAAACAGGAAGTGGTAAAGCAACCTGCATC
[1]
  ETS1 binding intensity: 11200
[2]
  RUNX1 binding intensity: 826
[3]
  RUNX1 binding intensity: 7980

## CTTGGCGGAAGTGGTGTGGGGGAGGTAGCCCGCAGT
[1]
  ETS1 binding intensity: 1840
[2]
  RUNX1 binding intensity: 753
[3]
  RUNX1 binding intensity: 3460

## CAGATTCCCGGAAAGGGGGACATGTAGCCGCAAAAG
[1]
  ETS1 binding intensity: 509
[2]
  RUNX1 binding intensity: 815
[3]
  RUNX1 binding intensity: 1040

## CCCTGAGCACTTCCCCGTAAGGCTGCGGTGCACGGG
[1]
  ETS1 binding intensity: 337
[2]
  RUNX1 binding intensity: 871
[3]
  RUNX1 binding intensity: 844

## GACACAAGCCTCACAGGATGTGGTCAAAGAAGGTTG
[1]
  ETS1 binding intensity: 3830
[2]
  RUNX1 binding intensity: 762
[3]
  RUNX1 binding intensity: 3910

## GCGCGGCCCGGAAGGGGGTAACCGCTGAGTCTTTGA
[1]
  ETS1 binding intensity: 794
[2]
  RUNX1 binding intensity: 784
[3]
  RUNX1 binding intensity: 1010

## GACAATGAGCGCACAGGATGTGGTTTGGCGGCAGGG
[1]
  ETS1 binding intensity: 6680
[2]
  RUNX1 binding intensity: 854
[3]
  RUNX1 binding intensity: 3690

## AGTTGTGTTTTAGGATGTGGTCAAAGCCCAACAGAG
[1]
  ETS1 binding intensity: 581
[2]
  RUNX1 binding intensity: 910
[3]
  RUNX1 binding intensity: 1090

## CTGCCTGGCACAGGATGTGGTCATTTGTGCTGAGGA
[1]
  ETS1 binding intensity: 5880
[2]
  RUNX1 binding intensity: 730
[3]
  RUNX1 binding intensity: 4420

## AGTTACAGTAAAGGATGTGGTGAAACAGATGTTTAT
[1]
  ETS1 binding intensity: 847
[2]
  RUNX1 binding intensity: 781
[3]
  RUNX1 binding intensity: 923

## GCAGGACTTCCTGTGTTGTGCTAACCTCAAATTACA
[1]
  ETS1 binding intensity: 975
[2]
  RUNX1 binding intensity: 859
[3]
  RUNX1 binding intensity: 2030

## AGCCTACATCCTGCACTGCTTAACCACAGCCCGCCT
[1]
  ETS1 binding intensity: 509
[2]
  RUNX1 binding intensity: 1960
[3]
  RUNX1 binding intensity: 5470

## AACTAGAGCGTCATTTCCTGTGGGTACAAGTCCAGT
[1]
  ETS1 binding intensity: 1640
[2]
  RUNX1 binding intensity: 842
[3]
  RUNX1 binding intensity: 1370

## GCCAACAGGAAGCTGGAAGCCAACCGCACTGTGTGC
[1]
  ETS1 binding intensity: 1190
[2]
  RUNX1 binding intensity: 899
[3]
  RUNX1 binding intensity: 1670

## CGTCACTTCCCACGCGACTGCCTGCGGGAAACATGG
[1]
  ETS1 binding intensity: 550
[2]
  RUNX1 binding intensity: 1150
[3]
  RUNX1 binding intensity: 1680

## CATTTCAGTCCAGGATGTGGGTGCACACACCGCTTC
[1]
  ETS1 binding intensity: 1610
[2]
  RUNX1 binding intensity: 798
[3]
  RUNX1 binding intensity: 1430

## CGGGGGCCAGGCTTCCTGTGGTGGGAGCGGCAGGCC
[1]
  ETS1 binding intensity: 443
[2]
  RUNX1 binding intensity: 830
[3]
  RUNX1 binding intensity: 1350
